# ± gives the standard deviation.
# T1: HaloTag-ATRX ADD domain (163-292)
# T1 chain: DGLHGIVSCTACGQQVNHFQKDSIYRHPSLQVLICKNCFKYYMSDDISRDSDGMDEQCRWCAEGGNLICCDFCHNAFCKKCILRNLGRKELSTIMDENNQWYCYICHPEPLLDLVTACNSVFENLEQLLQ
# What was measured:
# Assay in all cases: peptide microarray binding signal (635 nm), min-max normalized on array (fraction of array maximum); higher = stronger binding
# Details in all cases: peptide region: H3 11-23
# [1] = target: T1, HaloTag-ATRX ADD domain (163-292)
# Summary of the method: (§1)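 An Axon GenePix 4000B scanned the arrays at 635 nm for signal and at 532 nm to catch misprints. Those arrays held histone 13-mer peptide–cellulose conjugates printed in triplicate on nitrocellulose with a Cy3 tracer, blocked overnight at 4°C and probed for 1 h at 4°C with biotin-labelled HaloTag reader fusions (10 nM to 1 μM) plus streptavidin-Alexa Fluor 647 or with rabbit histone antibodies (1:10,000 to 1:2,000) plus anti-rabbit Alexa 647. Each binding signal is a triplicate-spot mean intensity, scaled min-max within its library.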
# [2] = target: HaloTag-ING2 PHD (mouse Ing2 200-280)
# Summary of the method: as §1
# [3] = target: anti-H3K4me3 antibody ab8580
# Summary of the method: as §1
# [4] = target: anti-H3K9me3 antibody ab8898
# Summary of the method: as §1
# [5] = peptide modifications: H3K14me3 H3K18ac, binder concentration: 1:2,000 dilution
# [6] = peptide modifications: H3K14me3 H3K18ac, binder concentration: 1:10,000 dilution
# [7] = peptide modifications: H3K14me2 H3R17me2s, binder concentration: 1:2,000 dilution
# [8] = peptide modifications: H3K14me2 H3R17me2s, binder concentration: 1:10,000 dilution
# [9] = peptide modifications: H3K14me1 H3R17me2s, binder concentration: 1:2,000 dilution
# [10] = peptide modifications: H3K14me1 H3R17me2s, binder concentration: 1:10,000 dilution
# [11] = peptide modifications: H3K14me1 H3R17me2a, binder concentration: 1:2,000 dilution
# [12] = peptide modifications: H3K14me1 H3R17me2a, binder concentration: 1:10,000 dilution
# [13] = peptide modifications: H3K14me1 H3K18me3, binder concentration: 1:2,000 dilution
# [14] = peptide modifications: H3K14me1 H3K18me3, binder concentration: 1:10,000 dilution
binder,measurement,setting,value
TGGKAPRKQLATK [H3 11-23 T G G Kme3 A P R Kac Q L A T K],peptide microarray binding signal,"[1]; peptide modifications: H3K14me3 H3K18ac, binder concentration: 50 nM",0.00646 ± 0.00042
same,peptide microarray binding signal,"[1]; peptide modifications: H3K14me3 H3K18ac, binder concentration: 500 nM",0.0102 ± 0.00058
same,peptide microarray binding signal,"[2]; peptide modifications: H3K14me3 H3K18ac, binder concentration: 10 nM",0.0146 ± 0.00098
same,peptide microarray binding signal,"[2]; peptide modifications: H3K14me3 H3K18ac, binder concentration: 100 nM",0.032 ± 0.004
same,peptide microarray binding signal,[3]; [5],0.06 ± 0.018
same,peptide microarray binding signal,[3]; [6],0.0259 ± 0.0059
same,peptide microarray binding signal,[4]; [5],0.0686 ± 0.018
same,peptide microarray binding signal,[4]; [6],0.0246 ± 0.0023
TGGKAPRKQLATK [H3 11-23 T G G Kme2 A P Rme2s K Q L A T K],peptide microarray binding signal,"[1]; peptide modifications: H3K14me2 H3R17me2s, binder concentration: 50 nM",0.00489 ± 0.00015
same,peptide microarray binding signal,"[1]; peptide modifications: H3K14me2 H3R17me2s, binder concentration: 500 nM",0.0177 ± 0.0016
same,peptide microarray binding signal,"[2]; peptide modifications: H3K14me2 H3R17me2s, binder concentration: 10 nM",0.0129 ± 0.0031
same,peptide microarray binding signal,"[2]; peptide modifications: H3K14me2 H3R17me2s, binder concentration: 100 nM",0.00964 ± 0.0051
same,peptide microarray binding signal,[3]; [7],0.00034 ± 1e-05
same,peptide microarray binding signal,[3]; [8],0.0123 ± 0.0055
same,peptide microarray binding signal,[4]; [7],0.00669 ± 0.0021
same,peptide microarray binding signal,[4]; [8],0.00726 ± 0.0002
TGGKAPRKQLATK [H3 11-23 T G G Kme A P Rme2s K Q L A T K],peptide microarray binding signal,"[1]; peptide modifications: H3K14me1 H3R17me2s, binder concentration: 50 nM",0.00793 ± 0.00067
same,peptide microarray binding signal,"[1]; peptide modifications: H3K14me1 H3R17me2s, binder concentration: 500 nM",0.0311 ± 0.0068
same,peptide microarray binding signal,"[2]; peptide modifications: H3K14me1 H3R17me2s, binder concentration: 10 nM",0.0249 ± 0.0026
same,peptide microarray binding signal,"[2]; peptide modifications: H3K14me1 H3R17me2s, binder concentration: 100 nM",0.0474 ± 0.0059
same,peptide microarray binding signal,[3]; [9],0.00508 ± 0.0026
same,peptide microarray binding signal,[3]; [10],0.0135 ± 0.0052
same,peptide microarray binding signal,[4]; [9],0.0103 ± 0.0018
same,peptide microarray binding signal,[4]; [10],0.00709 ± 0.00074
TGGKAPRKQLATK [H3 11-23 T G G Kme A P Rme2a K Q L A T K],peptide microarray binding signal,"[1]; peptide modifications: H3K14me1 H3R17me2a, binder concentration: 50 nM",0.00643 ± 0.00034
same,peptide microarray binding signal,"[1]; peptide modifications: H3K14me1 H3R17me2a, binder concentration: 500 nM",0.0164 ± 0.0061
same,peptide microarray binding signal,"[2]; peptide modifications: H3K14me1 H3R17me2a, binder concentration: 10 nM",0.00633 ± 0.00014
same,peptide microarray binding signal,"[2]; peptide modifications: H3K14me1 H3R17me2a, binder concentration: 100 nM",0.0122 ± 0.0012
same,peptide microarray binding signal,[3]; [11],0.00328 ± 0.0014
same,peptide microarray binding signal,[3]; [12],0.00896 ± 0.0044
same,peptide microarray binding signal,[4]; [11],0.00393 ± 0.00055
same,peptide microarray binding signal,[4]; [12],0.00398 ± 0.00069
TGGKAPRKQLATK [H3 11-23 T G G Kme A P R Kme3 Q L A T K],peptide microarray binding signal,"[1]; peptide modifications: H3K14me1 H3K18me3, binder concentration: 50 nM",0.00705 ± 0.00051
same,peptide microarray binding signal,"[1]; peptide modifications: H3K14me1 H3K18me3, binder concentration: 500 nM",0.0115 ± 0.00073
same,peptide microarray binding signal,"[2]; peptide modifications: H3K14me1 H3K18me3, binder concentration: 10 nM",0.0113 ± 0.00048
same,peptide microarray binding signal,"[2]; peptide modifications: H3K14me1 H3K18me3, binder concentration: 100 nM",0.0191 ± 0.00089
same,peptide microarray binding signal,[3]; [13],0.389 ± 0.079
same,peptide microarray binding signal,[3]; [14],0.473 ± 0.23
same,peptide microarray binding signal,[4]; [13],0.0513 ± 0.004
same,peptide microarray binding signal,[4]; [14],0.0139 ± 0.0023

# Reference: the supplement of paper PMC4022240
